The record followed here is PubChem BioAssay.

Calls of active or inactive are those of the source.

The target in one assay is Albumin (Bos taurus) (UniProt P02769). The assay is described as follows: compounds binding labelled BSA control protein – biochemical, small-molecule microarray, Alexa647 label, 635/667 nm fluorescence, artefact control for SMM control protein annotation, profiling panel (AID 1118).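 Also: score merges 667 nm emission intensity and signal-to-noise per printed compound spot.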 The note with it: BSA-A647 binding, fluorescence 635 nm, higher = more signal.
Sequence of Albumin (Bos taurus) (P02769 whole entry, looked up): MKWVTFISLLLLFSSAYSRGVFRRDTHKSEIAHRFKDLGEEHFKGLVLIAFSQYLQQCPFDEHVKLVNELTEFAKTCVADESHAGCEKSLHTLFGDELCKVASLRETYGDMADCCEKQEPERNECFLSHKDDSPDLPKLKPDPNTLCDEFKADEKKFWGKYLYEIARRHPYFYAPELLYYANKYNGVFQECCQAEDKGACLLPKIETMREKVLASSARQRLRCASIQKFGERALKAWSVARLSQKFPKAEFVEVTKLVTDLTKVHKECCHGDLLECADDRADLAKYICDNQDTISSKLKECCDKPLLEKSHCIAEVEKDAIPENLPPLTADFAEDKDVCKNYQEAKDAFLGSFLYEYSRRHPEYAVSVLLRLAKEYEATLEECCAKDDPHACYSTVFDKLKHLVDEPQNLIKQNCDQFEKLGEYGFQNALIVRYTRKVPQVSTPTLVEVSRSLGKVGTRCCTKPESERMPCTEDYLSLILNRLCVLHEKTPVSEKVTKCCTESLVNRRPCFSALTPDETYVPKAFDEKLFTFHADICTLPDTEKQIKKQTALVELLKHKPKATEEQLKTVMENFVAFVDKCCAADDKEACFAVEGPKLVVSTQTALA
Assay [1] can be described thus: probe aXIP binding to arrayed compounds – biochemical, NeuroSMM set, 635/667 nm fluorescence, primary screen (AID 1119).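 Also: probe is the protein aXip251-270 applied at 1 µg/mL to compound-printed slides; binding of probe to printed compounds measured as 667 nm fluorescence plus signal to noise.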 The conditions noted are these: small-molecule microarray, higher = more signal, called active from +8 up or from −8 down.
The nature of assay [2]: probe aNOTCH3 binding on compound microarray – biochemical, small-molecule microarray, 635/667 nm fluorescence, primary screen (AID 1120).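 Also: probe is a biotin-tagged antibody raised against NOTCH3 rather than NOTCH3 protein; score merges spot fluorescence near 667 nm with spot signal to noise.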 The note with it: higher = more signal.
Assay [3] is described as follows: probe aNOTCH2 binding on compound microarray – biochemical, small-molecule microarray, 635/667 nm fluorescence, primary screen (AID 1121).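 Also: score merges feature fluorescence read at 667 nm with its signal to noise.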 The conditions noted are these: higher = more signal.
Assay [4] has as its target Carbonic anhydrase 2 (Homo sapiens) (UniProt P00918). In words: compounds binding carbonic anhydrase 2 – biochemical, small-molecule microarray, Alexa647-labelled CAII, profiling panel (AID 1122). The conditions noted are these: CAII-A647 binding fluorescence, higher = more signal.
Assay [5] in a line: COS7 lysate on small-molecule microarray, probe aHis, 635 nm (AID 1123).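 Also: z-score combines 667nm fluorescence intensity with signal-to-noise per printed compound spot.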 The conditions noted are these: COS7 cell lysate, fluorescence, higher = more signal.
Assay [6] is described as follows: probe aLAP1 signal on lysate-treated microarray – cell lysate, small-molecule microarray, COS7 lysate, primary screen (AID 1124).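 Also: lysate comes from COS7 cells expressing LAP1 and is applied at 0.3 µg/mL; score merges spot fluorescence near 667 nm with signal-to-noise over triplicate slides.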 The note with it: probe aLAP1, fluorescence, higher = more signal.
For a further assay, the system named is Sam68 (KHDRBS1). In words: compounds binding KHDRBS1 protein – biochemical, small-molecule microarray, 635 nm fluorescence, primary screen (AID 1125).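 Also: score merges 667 nm channel intensity with signal to noise over triplicate slides.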 The note with it: higher = more signal.
Assay [7] has as its system Chordin-like protein 2 (CHRDL2). The assay is described as follows: compounds binding chordin-like 2 – biochemical, small-molecule microarray, 635 nm fluorescence, primary screen (AID 1126).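 Also: printed compound slides probed with Chrdl2 protein at 4 µg/mL for 1 h at 4 C; score merges 667 nm emission intensity with signal to noise over three replicate slides.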 The note with it: fluorescence 635 nm, higher = more signal.
Assay [8] has as its target Concanavalin-A (Canavalia ensiformis) (UniProt P02866). In words: compounds binding concanavalin A lectin – biochemical, small-molecule microarray, Alexa647 label, 635 nm, artefact control for SMM control protein annotation, primary screen (AID 1127).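 Also: z combines 667 nm emission intensity with signal-to-noise across three replicate slides.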 The note with it: ConA-A647 binding fluorescence, higher = more signal.

Sequence of Concanavalin-A (Canavalia ensiformis) (P02866 whole entry, looked up): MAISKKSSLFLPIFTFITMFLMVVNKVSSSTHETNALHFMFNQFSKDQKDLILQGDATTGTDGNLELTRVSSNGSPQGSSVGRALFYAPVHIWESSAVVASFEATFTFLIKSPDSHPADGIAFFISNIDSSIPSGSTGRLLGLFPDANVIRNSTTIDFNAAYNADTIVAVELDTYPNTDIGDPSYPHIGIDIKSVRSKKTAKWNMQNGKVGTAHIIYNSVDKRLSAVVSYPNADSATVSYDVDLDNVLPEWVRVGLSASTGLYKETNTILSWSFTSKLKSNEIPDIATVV

With `COc1cc2c(cc1O)C(C1CC1)N(Cc1cccc(OC(F)(F)F)c1)CC2` (stereo not given), the composite z-score is 0.353 in the assay with Albumin (Bos taurus); -0.0824 in [2]; -0.0846 in [3]; 0.814 in [4]; 1.06 in assay [5]; 0.762 in [6]. Further, the composite z-score in the assay with Sam68 (KHDRBS1) was -0.316; in assay [7] it was 0.13; in assay [8], -0.744. Also, the composite Z-score in [1] was 0.926 (inactive).

As to `COCCOC(=O)N1C(=O)[C@@]2(c3cc(C#CCNC(N)=O)ccc31)[C@H](C(N)=O)[C@H]1C(=O)O[C@H](c3ccccc3)[C@H](c3ccccc3)N1[C@@H]2c1ccccc1OCCO`, the composite z-score with Albumin (Bos taurus) was 0.222; in [2] it was 0.133; in [3] it was 0.0065; in assay [4], 0.3; in [5], 1.4; in [6], 0.521. Also, the composite z-score was 1.05 in the assay on Sam68 (KHDRBS1), 0.743 in assay [7] and 1.06 in assay [8]. In assay [1], the composite Z-score is -0.327 (inactive).

On to `O=c1cccc(-c2ccc([N+](=O)[O-])cc2)o1`, for which the composite z-score is -0.293 with Albumin (Bos taurus); 0.0692 in assay [2]; -0.154 in [3]; 0.365 in assay [4]; 0.403 in [5]; 0.633 in assay [6]. Further, the figures for the composite z-score (in the assay on Sam68 (KHDRBS1); in assay [7]; in assay [8]) were 0.795, 0.075 and -0.549, respectively. The composite Z-score in assay [1] was 0.46 (inactive).

Consider `C=CCN1C(=O)[C@]2(CCS(=O)(=O)c3ccccc3)N=C(c3ccc(OCCCO)cc3)O[C@@H]2c2ccccc21`, for which the composite z-score is 0.8 in the assay with Albumin (Bos taurus); 0.177 in [2]; -0.112 in assay [3]; 0.594 in assay [4]; 3.23 in [5]; 1.31 in assay [6]. Moreover, the composite z-score in the assay on Sam68 (KHDRBS1) was found to be 1.31; in assay [7], 1; in [8], 1.17. Further, the composite Z-score in assay [1] was -0.0072 (inactive).

Regarding `CC1CC/C=C\[C@H]2OC34C=CCN(C(C)(C)C)C(=O)[C@H]3N(CCCCCO)C(=O)[C@@H]4C2C(=O)O1` (stereo not given in full), the composite z-score with Albumin (Bos taurus) was -0.0891; in assay [2] it was -0.219; in assay [3], -0.153; in assay [4], 0.887; in assay [5], -0.658; in assay [6], -0.55. Further, the composite z-score in the assay with Sam68 (KHDRBS1) is -0.883; in [7] it was -1.34; in assay [8], -2.1. The composite Z-score in [1] is -0.838 (inactive).

For the molecule `COc1ccc(CCNC(=O)[C@@]2(Cc3ccccc3I)c3ccccc3C(=O)N(C3CCCCC3)[C@H]2c2ccc(CO)cc2)cc1`, the composite z-score with Albumin (Bos taurus) was 0.471; in assay [2] it was -0.0647; in [3], -0.162; in [4], 0.218; in assay [5], 1.5; in assay [6], -0.167. In addition, the composite z-score in the assay on Sam68 (KHDRBS1) is 0.621; in [7], -0.718; in assay [8], 0.969. In assay [1], the composite Z-score is -0.0065 (inactive).

For `CCCC1(C(=O)OC)C=C2C(=C(C)C(=O)C2C)CN1` (stereo not given), the composite z-score in the assay with Albumin (Bos taurus) is -0.15; in [2] it was 0.0416; in [3], -0.0936; in [4], 0.664; in [5], 1.24; in assay [6], -0.293. The composite z-score is -0.406 in the assay with Sam68 (KHDRBS1), -0.027 in [7] and -2.2 in [8]. Further, the composite Z-score in assay [1] was 0.931 (inactive).

For `CCCCCN1CC=CC23O[C@@H]4C=CCCOC(=O)C4[C@H]2C(=O)N(CCCCCCO)[C@@H]3C1=O` (stereo not given in full), the composite z-score with Albumin (Bos taurus) was -0.587; in assay [2], -0.252; in assay [3], -0.203; in assay [4], 0.861; in assay [5] it was 2.33; in [6], 0.0488. The composite z-score with Sam68 (KHDRBS1) was 0.0067; in assay [7], -0.856; in [8], -0.52. The composite Z-score in assay [1] was 0.976 (inactive).

With `Cc1ccc(S[C@]2(C(=O)O)CC(=O)N(C3CCCCC3)[C@@H]2c2ccc(CO)cc2I)cc1`, the composite z-score in the assay with Albumin (Bos taurus) is 0.905; in assay [2], 0.175; in [3] it was -0.013; in [4] it was 0.331; in [5] it was 2.84; in assay [6] it was 1.01. Besides, the composite z-score in the assay with Sam68 (KHDRBS1) was 1.29; in assay [7], -0.565; in [8], 1.02. The composite Z-score in assay [1] is 0.258 (inactive).

With `N[C@@H](Cc1ccccc1)C(=O)NCc1cn(Cc2ccccc2)nn1`, the composite z-score was -0.337 with Albumin (Bos taurus); -0.0656 in assay [2]; -0.101 in assay [3]; 0.431 in assay [4]; -0.276 in assay [5]; -0.0884 in assay [6]. Also, the composite z-score with Sam68 (KHDRBS1) is -0.341; in assay [7], 0.849; in assay [8], -0.0527. Also, the composite Z-score in assay [1] was 0.961 (inactive).

As to `CC(C)C(CO)N1C(=O)[C@@H]2C3C(=O)OCCC/C=C\[C@H]3OC23C=CCN(c2ccc4ccccc4c2)C(=O)[C@@H]13` (stereo not given in full), the composite z-score in the assay with Albumin (Bos taurus) was 0.974; in [2] it was -0.0716; in [3], -0.156; in [4], 0.941; in assay [5], -0.201; in assay [6], -0.18. The composite z-score was -1.02 in the assay on Sam68 (KHDRBS1), -1.28 in assay [7] and -0.612 in assay [8]. Further, the composite Z-score in assay [1] was 0.503 (inactive).

Consider `CC(C)NC(=O)[C@@]1(C)c2ccccc2C(=O)N(Cc2ccc(OC(F)(F)F)cc2)[C@H]1c1ccc(CO)cc1`, for which the composite z-score in the assay with Albumin (Bos taurus) is 0.484; in assay [2], -0.367; in assay [3] it was -0.0995; in [4] it was 0.607; in assay [5], 1.54; in [6] it was 0.173. The results for the composite z-score (in the assay with Sam68 (KHDRBS1); in [7]; in assay [8]) were 0.844, -1.02 and -0.04, respectively. The composite Z-score in [1] was -0.263 (inactive).

Consider `C=CC[C@@]1(C(=O)NCCCOC)N=C(c2ccc(OCCCO)cc2)O[C@@H]1c1ccccc1N=[N+]=[N-]`, for which the composite z-score was 0.896 with Albumin (Bos taurus); 0.356 in assay [2]; -0.125 in assay [3]; 0.224 in [4]; 1.73 in assay [5]; 0.209 in assay [6]. The results for the composite z-score (with Sam68 (KHDRBS1); in assay [7]; in assay [8]) were 1.01, -0.325 and 0.562, respectively. Moreover, the composite Z-score in assay [1] was -0.349 (inactive).
